18 compounds from article PMC5540273 (PLoS ONE, 2017) can be followed below.

What all share (conditions): concentration: 1 μM, replicates: in singlicate; n = 1
The subject of experiment [1] is INSR.
For experiment [2], the system named is IRAK1.
Experiment [3] relates to IRAK3.
For experiment [4], the system named is IRAK4.
The subject of experiment [5] is ITK.
In experiment [6] the test system is JAK1(JH1domain-catalytic).
Experiment [7] concerns JAK1(JH2domain-pseudokinase).
The subject of experiment [8] is JAK2(JH1domain-catalytic).
In experiment [9] the test system is JAK3(JH1domain-catalytic).
Experiment [10] concerns T1, JNK1.
T1 construct: gene MAPK8
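Further: KINOMEscan kinase panel screen.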

`COc1cccc(C2=C(Nc3cccc(C(=O)O)c3)C(=O)NC2=O)c1` [SB-390770]: the “%Inh” value in experiment [1] is listed as 0%; in experiment [2], 0%; in experiment [3] it was 7%; in [4], 0%; in [5] it was 1%; in experiment [6] it was 1%. The “%Inh” value in [7] is recorded as 2%; in experiment [8], 33%; in experiment [9] it was 94.7%; in experiment [10], 22%.

Regarding `COc1ccc(-c2cc3c(C)nc(N)nc3n([C@H]3CC[C@H](OCCO)CC3)c2=O)cn1`, the “%Inh” value worked out at 24% in experiment [1]; 4% in [2]; 19% in [3]; 3% in [4]; 0% in experiment [5]; 0% in experiment [6]. The “%Inh” value in experiment [7] was found to be 22%; in experiment [8] it was 0%; in [9], 0%; in [10] it was 0%.

Regarding `COc1cc2ncn(-c3cc(OCc4ccncc4Br)c(C(N)=O)s3)c2cc1OC` [GW854278], the “%Inh” value in experiment [1] is reported as 1%; in experiment [2] it was 3%; in experiment [3], 27%; in experiment [4], 3%; in experiment [5], 0%; in experiment [6], 0%. The “%Inh” value in [7] is listed as 19%; in experiment [8], 0%; in [9], 0%; in experiment [10], 0%.

On to `Cc1cc(Nc2nc(-c3cccc(C)n3)nc3ccccc23)ccn1` [GW872411], for which the “%Inh” value in experiment [1] was determined as 0%; in experiment [2] it was 0%; in experiment [3], 0%; in experiment [4], 0%; in experiment [5], 0%; in experiment [6], 4%. The “%Inh” value in [7] came to 81%; in experiment [8], 0%; in experiment [9], 0%; in [10], 0%.

Take `CCn1c(-c2nonc2N)nc2ccccc21` [SB-693162/GW549034]: the “%Inh” value came out at 17% in experiment [1]; 0% in [2]; 0% in [3]; 48% in experiment [4]; 0% in experiment [5]; 8% in [6]. The “%Inh” value in experiment [7] is on record as 0%; in experiment [8], 0%; in experiment [9], 0%; in experiment [10] it was 78%.

With `CN1C(=O)C(Nc2cc(Cl)c(O)c(Cl)c2)=C(c2ccc(Cl)cc2)C1=O` [SB-404321], the “%Inh” value is reported as 0% in [1]; 0% in experiment [2]; 0% in experiment [3]; 0% in experiment [4]; 0% in experiment [5]; 13% in [6]. Also, the “%Inh” value in [7] was found to be 0%; in experiment [8], 0%; in experiment [9] it was 0%; in [10], 24%.

For the compound `Cc1cccc(-c2cc(-c3c[nH]nc3-c3ccccn3)ccn2)c1` [GW679395], the “%Inh” value was 1% in experiment [1]; 34% in experiment [2]; 1% in experiment [3]; 18% in experiment [4]; 4% in experiment [5]; 5% in experiment [6]. Also, the “%Inh” value worked out at 0% in [7], 8% in experiment [8], 0% in experiment [9] and 56% in [10].

As for `Nc1nc(N)c2nc(-c3ccccc3)[nH]c2n1` [SKF-12778], the “%Inh” value in experiment [1] stood at 0%; in experiment [2], 34%; in experiment [3] it was 0%; in experiment [4], 3%; in experiment [5], 8%; in [6], 11%. Also, the “%Inh” value in experiment [7] amounted to 84%; in experiment [8], 50%; in experiment [9], 39%; in experiment [10] it was 20%.

Turning to `CN1C(=O)C(Nc2ccccc2)=C(c2ccccc2)C1=O` [SB-300079], the “%Inh” value in experiment [1] is 22%; in [2], 16%; in experiment [3], 0%; in [4], 0%; in [5], 0%; in [6], 0%. Besides, the “%Inh” value in [7] is 33%; in experiment [8], 42%; in [9], 2%; in [10], 14%.

`COc1cc(OC)cc(-c2cc3cnc(N)nc3nc2NC(=O)NC(C)(C)C)c1`: the “%Inh” value in experiment [1], in [2], in experiment [3], in [4], in experiment [5] and in experiment [6] was 0% throughout. Further, the “%Inh” value in [7], in experiment [8], in experiment [9] and in [10] was 0% in each case.

Regarding `O=C1NC(=O)C(c2ccccc2)=C1Nc1cccc(O)c1` [SB-390534], the “%Inh” value in experiment [1], in experiment [2], in [3], in [4], in [5] and in experiment [6] was 0% each time. The “%Inh” value in experiment [7] is given as 17%; in experiment [8] it was 15%; in [9] it was 0%; in experiment [10], 22%.

As to `Nc1ncnc2c1ncn2-c1cccc2ccccc12` [SKF-97184], the “%Inh” value was found to be 0% in experiment [1]; 27% in experiment [2]; 0% in experiment [3]; 0% in experiment [4]; 0% in experiment [5]; 1% in [6]. The “%Inh” value stood at 33% in experiment [7], 54% in experiment [8], 19% in experiment [9] and 15% in [10].

Take `O=C(Nc1ccc2c(c1)OCO2)NC1CCN(c2ccnc(NCc3ccc(F)cc3)n2)CC1` [GSK1379859]: the “%Inh” value in experiment [1] was determined as 45%; in experiment [2], 0%; in experiment [3], 0%; in experiment [4] it was 0%; in [5] it was 0%; in experiment [6], 7%. The “%Inh” value in [7], in experiment [8], in experiment [9] and in [10] was 0% in each case.

With `Cc1cccc(-c2nc(Nc3ccc4c(cnn4C)c3)c3ccccc3n2)n1` [GW876731], the “%Inh” value turned out to be 0% in experiment [1]; 0% in experiment [2]; 0% in experiment [3]; 0% in experiment [4]; 0% in experiment [5]; 15% in [6]. Moreover, the “%Inh” value amounted to 16% in experiment [7], 26% in [8], 0% in [9] and 1% in experiment [10].

Regarding `Cc1ccc(-c2ccc3c(ccc4sc5c(c43)NC[C@@H](C)N=C5N(C)C)n2)cn1`, the “%Inh” value in experiment [1], in experiment [2], in experiment [3], in experiment [4], in experiment [5] and in experiment [6] was 0% each time. Also, the “%Inh” value stood at 0% in [7], 0% in experiment [8], 0% in experiment [9] and 4% in [10].

In the case of `COc1cc2ncn(-c3cc(OCc4ccc(S(C)(=O)=O)cc4)c(C(N)=O)s3)c2cc1OC` [GW869979], the “%Inh” value in experiment [1] was 13%; in [2], 26%; in experiment [3], 4%; in experiment [4], 21%; in [5] it was 16%; in [6], 2%. Besides, the “%Inh” value in experiment [7] turned out to be 11%; in experiment [8], 18%; in experiment [9], 30%; in [10], 36%.

On to `CCn1c(-c2ccoc2)nc2cnccc21` [SB-733887], for which the “%Inh” value in experiment [1] was 96.3%; in [2], 59%; in [3], 0%; in experiment [4], 50%; in experiment [5], 9%; in experiment [6] it was 9%. Further, the “%Inh” value in experiment [7] is 65%; in [8], 16%; in experiment [9], 0%; in experiment [10], 9%.

Regarding `CCC(=O)c1c(-c2ccccc2)c2cc(Cl)ccc2c(=O)n1Cc1cc(S(C)(=O)=O)n(CC(N)=O)n1`, the “%Inh” value in [1], in [2], in experiment [3], in [4], in experiment [5] and in [6] was 0% each time. Moreover, the “%Inh” value is given as 51% in experiment [7], 0% in [8], 0% in experiment [9] and 99% in [10].
